“And” between values parts separate entries of the source, which are not always exact repeats. Identical values can stand only once. Inconclusive results are not listed. The source made the active and inactive calls. Rule for the calls, unless noted: active = hit-call score of the fitted dose curve at least 0.9, where 1 is the maximum; inactive = score below 0.9.
Assays:
[1] = target: Glucocorticoid receptor (Homo sapiens) (UniProt P04150); assay: ATG_GR_TRANS: Attagene TRANS-FACTORIAL HepG2 Assay for human Glucocorticoid Receptor (GR) (AID 2282978; active = hit-call score of the fitted dose curve at least 0.9, where 1 is the maximum;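 note: activators score as hits since higher reporter transcript over DMSO is fitted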); details: HepG2 Attagene TRANS GR reporter, mRNA transcription
Outline: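 Measurement of GAL4-UAS-driven reporter mRNA in human HepG2 liver cells 24 h post-dosing, using RT-PCR with fluorescent labelling and capillary electrophoresis; the transfected constructs report exogenous NR-GAL4 chimera activity, fitted upward against DMSO.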

[2] = target: Bile acid receptor (Homo sapiens) (UniProt Q96RI1); assay: ATG_FXR_TRANS: Attagene TRANS-FACTORIAL HepG2 Assay for Farnesoid X Receptor (FXR) (AID 2282979; active = hit-call score of the fitted dose curve at least 0.9, where 1 is the maximum;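 note: hits raise reporter mRNA above DMSO so AC50 marks FXR activation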); details: HepG2 Attagene TRANS FXR-GAL4 reporter transcription
Outline: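 Chimeric FXR-GAL4 activity in transiently transfected human HepG2 liver cells is scored as induction of reporter mRNA after 24 h of dosing. Detection uses RT-PCR with fluorescent labelling and capillary electrophoresis, with DMSO serving as baseline.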

[3] = target: Oxysterols receptor LXR-alpha (Homo sapiens) (UniProt Q13133); assay: ATG_LXRa_TRANS: Attagene TRANS-FACTORIAL HepG2 Assay for human Liver X Receptor alpha (LXRa) (AID 2282980; active = hit-call score of the fitted dose curve at least 0.9, where 1 is the maximum); details: HepG2 Attagene TRANS reporter, LXRa transactivation
Outline: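 Transient HepG2 transfectants, 24 h dosing, RT-PCR/CE mRNA reporter quantitation; gain-of-signal vs DMSO.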

[4] = target: Hepatocyte nuclear factor 4-alpha (Homo sapiens) (UniProt P41235); assay: ATG_HNF4a_TRANS: Attagene TRANS-FACTORIAL HepG2 Assay for human Hepatocyte Nuclear Factor 4 alpha (HNF4a) (AID 2282982; active = hit-call score of the fitted dose curve at least 0.9, where 1 is the maximum); details: HepG2 HNF4a transactivation reporter, mRNA readout
Outline: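 Cells used were human HepG2, transiently carrying GAL4-UAS reporter units read out against exogenous NR-GAL4 chimeras. Reporter transcript levels after 24 h dosing were quantified by fluorescent RT-PCR and capillary electrophoresis.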

[5] = ATG_M_06_TRANS: Attagene TRANS-FACTORIAL HepG2 Assay for M06 Transcription Factor (Internal Marker) (AID 2282983; active = hit-call score of the fitted dose curve at least 0.9, where 1 is the maximum); details: HepG2 Attagene TRANS M06 internal marker reporter
Outline: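 Measured by capillary electrophoresis of fluorescently labelled RT-PCR products, this endpoint reflects reporter mRNA in HepG2 cells harbouring exogenous NR-GAL4 reporter constructs after 24 h exposure, with DMSO as baseline.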

[6] = target: Transcriptional activator Myb (Homo sapiens) (UniProt P10242); assay: ATG_Myb_CIS: Attagene CIS-FACTORIAL HepG2 Assay for human Myeloblastosis (Myb) Proto-Oncogene Transcription Factor (AID 2282986); details: HepG2 Attagene CIS-FACTORIAL Myb reporter transcription; actives raise or lower the signal
Outline: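 Fluorescence signals from capillary electrophoresis of RT-PCR-amplified reporter cDNA give the read-out. Cells: HepG2 transfected with multiple cis-regulated reporter units. Exposure lasts 24 hours; DMSO defines baseline for gain or loss of signal.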

[7] = target: Nuclear respiratory factor 1 (Homo sapiens) (UniProt Q16656); assay: ATG_NRF1_CIS: Attagene CIS-FACTORIAL HepG2 Assay for human Nuclear Respiratory Factor 1 (NRF1) Orphan Gene (AID 2282987); details: HepG2 NRF1 cis-element reporter, Attagene multiplex; actives raise or lower the signal
Outline: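 Transcriptional reporter readout, one component of a 52-endpoint multiplexed HepG2 panel. Exposure 24 h; mRNA detected via RT-PCR and fluorescent capillary electrophoresis; fitting in both directions against DMSO.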

[8] = ATG_NFI_CIS: Attagene CIS-FACTORIAL HepG2 Assay for human Nuclear Factor I (NFI) (AID 2282989); details: HepG2 cis-regulatory reporter, NFI response element transcription; actives raise or lower the signal
Outline: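 Transfected HepG2 liver cells, exposed 24 h, supplied total RNA for oligo(dT) reverse transcription and reporter-specific PCR. Labelled, HpaI-cut fragments were sized by capillary electrophoresis; DMSO set the baseline for bidirectional fitting.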

[9] = target: Myc proto-oncogene protein (Homo sapiens) (UniProt P01106); assay: ATG_Myc_CIS: Attagene CIS-FACTORIAL HepG2 Assay for human Myelocytomatosis (Myc) Proto-Oncogene Transcription Factor (AID 2282990); details: HepG2, Attagene cis-reporter transcription factor activity; actives raise or lower the signal
Outline: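 DMSO-normalised, bidirectionally fitted reporter mRNA signal. HepG2 cells transfected with cis reporter constructs, treated 24 h; transcripts detected by RT-PCR, 6-FAM primer extension and CE.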

[10] = ATG_NRF2_ARE_CIS: Attagene CIS-FACTORIAL HepG2 Assay for human Nuclear Factor Erythroid 2 Related Factor 2 (NFR2) response to Antioxidant Response Elements (ARE) (AID 2282992); details: HepG2 Attagene ARE/NRF2 reporter, transcription factor activity; actives raise or lower the signal;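 for AC50: reporter mRNA level measured by RT-PCR and capillary electrophoresis fluorescence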
Outline: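 HepG2 cells transiently transfected with multiplexed cis-regulated reporter transcription units measure endogenous transcription factor activity. Reporter mRNA at 24 h is quantified by RT-PCR, fluorescent labelling and capillary electrophoresis, with bidirectional fitting relative to DMSO.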

[11] = ATG_Oct_MLP_CIS: Attagene CIS-FACTORIAL HepG2 Assay for human Octamer-Binding Transcription Factor (Oct) (AID 2282993); details: HepG2 Attagene cis-factorial Oct reporter, mRNA; actives raise or lower the signal
Outline: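 Using HepG2 cells bearing transfected cis-reporter constructs, mRNA induction was read after 24 h by fluorescent RT-PCR and capillary electrophoresis, with DMSO defining baseline for gain- or loss-of-signal fits.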

[12] = BSK_3C_TissueFactor: BioMAP Diversity Plus: 3C Assay for Tissue Factor Biomarker Activity (AID 2282997); details: BioMAP 3C HUVEC, tissue factor biomarker readout; actives raise or lower the signal
Outline: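 Values derive from bidirectional curve fitting against DMSO of Tissue Factor ELISA signals, taken 24 h after dosing primary human umbilical vein endothelial cells.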

[13] = BSK_3C_VCAM1: BioMAP Diversity Plus: 3C Assay for Vascular cell adhesion molecule 1 (VCAM1) Biomarker Activity (AID 2282999); details: BioMAP 3C HUVEC, VCAM1 ELISA, cytokine-stimulated; actives raise or lower the signal
Outline: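 Human umbilical vein endothelial cells were dosed with compound for 24 h, after which cell-surface VCAM-1 was quantified by ELISA. Bidirectional curve fitting used DMSO as negative control and activity baseline.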

[14] = target: Oxysterols receptor LXR-beta (Homo sapiens) (UniProt P55055); assay: ATG_LXRb_TRANS: Attagene TRANS-FACTORIAL HepG2 Assay for human Liver X Receptor beta (LXRb) (AID 2282981; active = hit-call score of the fitted dose curve at least 0.9, where 1 is the maximum); details: HepG2 Attagene TRANS GAL4-LXRb reporter, mRNA
Outline: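 In this TRANS format, exogenous chimeric NR-Gal4 protein activity, not endogenous factors, drives reporter expression in transfected human HepG2 cells. Exposure lasted 24 h; reporter mRNA was read by fluorescent capillary electrophoresis.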

[15] = ATG_M_32_TRANS: Attagene TRANS-FACTORIAL HepG2 Assay for M32 Transcription Factor (Internal Marker) (AID 2282984; active = hit-call score of the fitted dose curve at least 0.9, where 1 is the maximum;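 note: transcript level of a background control reporter unit measured by RT-PCR and capillary electrophoresis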); details: HepG2 Attagene TRANS M32 internal marker reporter
Outline: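 Human hepatoma HepG2, transient MRTU transfection, 24 h treatment. RNA → RT-PCR → fluorescent primer extension → HpaI digest (2 h, 37 C) → CE. Positive-direction fit vs DMSO.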

[16] = ATG_NF_kB_CIS: Attagene CIS-FACTORIAL HepG2 Assay for human Nuclear Factor Kappa B (NF-kB) (AID 2282991); details: HepG2 Attagene cis-factorial NF-kB reporter mRNA; actives raise or lower the signal
Outline: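 HepG2, transient multi-reporter transfection, cis promoter elements (endogenous TFs). 24 h exposure. Total RNA → RT → PCR → 6-FAM label → HpaI → CE. Gain/loss vs DMSO.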

[17] = target: Cellular tumor antigen p53 (Homo sapiens) (UniProt P04637); assay: ATG_p53_CIS: Attagene CIS-FACTORIAL HepG2 Assay for human p53 Transcription Factor (AID 2282994); details: HepG2 p53 cis-element reporter, Attagene mRNA; actives raise or lower the signal
Outline: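 HepG2 cells transiently transfected with multiplexed cis-regulated reporter transcription units read endogenous TF activity. After 24 h compound exposure, reporter mRNA was quantified by RT-PCR, fluorescent labelling, HpaI digestion and capillary electrophoresis; bidirectional fits versus DMSO baseline.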

[18] = target: Estrogen-related receptor gamma (Homo sapiens) (UniProt P62508); assay: ATG_ERRg_TRANS: Attagene TRANS-FACTORIAL HepG2 Assay for human Estrogen-Related Receptor gamma (ERRg) (AID 2282977; active = hit-call score of the fitted dose curve at least 0.9, where 1 is the maximum;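 note: hits increase reporter signal over DMSO so potencies reflect activators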); details: HepG2 Attagene TRANS reporter, ERRg transactivation
Outline: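 Transfect HepG2 with multiple GAL4-UAS reporter transcription units; dose chemicals 24 h; isolate RNA, reverse-transcribe with oligo(dT), PCR-amplify, label with 6-FAM, digest with HpaI; size fragments by capillary electrophoresis. DMSO serves as negative control.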

[19] = target: Nuclear receptor subfamily 4 group A member 2 (Homo sapiens) (UniProt P43354); assay: ATG_NURR1_TRANS: Attagene TRANS-FACTORIAL HepG2 Assay for human Nuclear Receptor Related Protein 1 (NURR1) (AID 2282985; active = hit-call score of the fitted dose curve at least 0.9, where 1 is the maximum); details: HepG2 Attagene TRANS reporter, mRNA readout
Outline: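 After 24 h chemical dosing, total RNA from transiently transfected HepG2 cells was reverse-transcribed and reporter cDNA PCR-amplified, FAM-labelled and analysed by capillary electrophoresis. Activity fitted in positive direction, DMSO as negative control.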

Measured: AC50

Transcriptional activator Myb (Homo sapiens), sequence (P10242 whole entry, looked up): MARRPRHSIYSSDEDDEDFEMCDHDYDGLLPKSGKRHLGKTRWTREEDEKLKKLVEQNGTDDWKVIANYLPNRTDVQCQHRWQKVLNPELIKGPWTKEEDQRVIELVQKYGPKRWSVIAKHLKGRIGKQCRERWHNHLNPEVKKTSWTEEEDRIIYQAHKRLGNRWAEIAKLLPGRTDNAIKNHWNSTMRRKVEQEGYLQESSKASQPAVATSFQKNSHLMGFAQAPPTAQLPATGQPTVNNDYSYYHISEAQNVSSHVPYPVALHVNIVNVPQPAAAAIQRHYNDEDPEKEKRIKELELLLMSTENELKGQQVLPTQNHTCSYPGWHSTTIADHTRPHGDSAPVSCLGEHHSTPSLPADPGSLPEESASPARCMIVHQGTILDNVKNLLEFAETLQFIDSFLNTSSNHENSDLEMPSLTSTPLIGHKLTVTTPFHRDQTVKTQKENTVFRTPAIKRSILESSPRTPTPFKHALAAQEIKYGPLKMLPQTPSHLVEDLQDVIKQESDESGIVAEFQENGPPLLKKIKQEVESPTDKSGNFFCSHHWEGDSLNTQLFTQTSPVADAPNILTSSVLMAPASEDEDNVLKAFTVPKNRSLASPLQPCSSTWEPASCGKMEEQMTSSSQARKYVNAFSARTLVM
Glucocorticoid receptor (Homo sapiens), sequence (P04150 whole entry, looked up, the tested form may be a part): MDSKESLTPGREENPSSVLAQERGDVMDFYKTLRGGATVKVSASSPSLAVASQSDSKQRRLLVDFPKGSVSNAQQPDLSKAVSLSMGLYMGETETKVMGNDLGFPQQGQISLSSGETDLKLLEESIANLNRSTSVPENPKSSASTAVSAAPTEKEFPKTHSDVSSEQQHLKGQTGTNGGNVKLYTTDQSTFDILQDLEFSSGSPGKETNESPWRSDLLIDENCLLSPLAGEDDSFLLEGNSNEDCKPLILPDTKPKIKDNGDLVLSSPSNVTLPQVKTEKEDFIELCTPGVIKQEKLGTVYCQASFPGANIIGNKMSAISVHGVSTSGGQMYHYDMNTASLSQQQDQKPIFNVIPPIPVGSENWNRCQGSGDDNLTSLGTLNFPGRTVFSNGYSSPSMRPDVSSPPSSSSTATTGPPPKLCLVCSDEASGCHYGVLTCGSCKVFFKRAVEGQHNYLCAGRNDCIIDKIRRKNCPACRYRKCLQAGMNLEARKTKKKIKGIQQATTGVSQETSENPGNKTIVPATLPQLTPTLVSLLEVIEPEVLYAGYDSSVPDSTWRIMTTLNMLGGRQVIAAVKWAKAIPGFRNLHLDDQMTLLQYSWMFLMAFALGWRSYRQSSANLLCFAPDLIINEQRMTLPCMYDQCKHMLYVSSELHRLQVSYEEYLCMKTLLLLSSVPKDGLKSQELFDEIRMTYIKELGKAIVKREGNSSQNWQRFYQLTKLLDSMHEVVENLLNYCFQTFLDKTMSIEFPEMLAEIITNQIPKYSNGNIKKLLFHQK
Oxysterols receptor LXR-alpha (Homo sapiens), sequence (Q13133 whole entry, looked up): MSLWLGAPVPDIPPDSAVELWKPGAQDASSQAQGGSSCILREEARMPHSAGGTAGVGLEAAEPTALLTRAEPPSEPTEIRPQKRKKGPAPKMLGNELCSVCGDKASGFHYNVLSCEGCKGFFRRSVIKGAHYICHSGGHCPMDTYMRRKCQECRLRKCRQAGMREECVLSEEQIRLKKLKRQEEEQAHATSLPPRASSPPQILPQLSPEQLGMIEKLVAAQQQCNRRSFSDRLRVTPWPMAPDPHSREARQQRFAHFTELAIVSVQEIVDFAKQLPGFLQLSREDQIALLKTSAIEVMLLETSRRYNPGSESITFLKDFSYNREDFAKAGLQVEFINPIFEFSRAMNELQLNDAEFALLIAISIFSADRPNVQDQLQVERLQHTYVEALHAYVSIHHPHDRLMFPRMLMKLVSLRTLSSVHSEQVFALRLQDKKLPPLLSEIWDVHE
Nuclear receptor subfamily 4 group A member 2 (Homo sapiens), sequence (P43354 whole entry, looked up): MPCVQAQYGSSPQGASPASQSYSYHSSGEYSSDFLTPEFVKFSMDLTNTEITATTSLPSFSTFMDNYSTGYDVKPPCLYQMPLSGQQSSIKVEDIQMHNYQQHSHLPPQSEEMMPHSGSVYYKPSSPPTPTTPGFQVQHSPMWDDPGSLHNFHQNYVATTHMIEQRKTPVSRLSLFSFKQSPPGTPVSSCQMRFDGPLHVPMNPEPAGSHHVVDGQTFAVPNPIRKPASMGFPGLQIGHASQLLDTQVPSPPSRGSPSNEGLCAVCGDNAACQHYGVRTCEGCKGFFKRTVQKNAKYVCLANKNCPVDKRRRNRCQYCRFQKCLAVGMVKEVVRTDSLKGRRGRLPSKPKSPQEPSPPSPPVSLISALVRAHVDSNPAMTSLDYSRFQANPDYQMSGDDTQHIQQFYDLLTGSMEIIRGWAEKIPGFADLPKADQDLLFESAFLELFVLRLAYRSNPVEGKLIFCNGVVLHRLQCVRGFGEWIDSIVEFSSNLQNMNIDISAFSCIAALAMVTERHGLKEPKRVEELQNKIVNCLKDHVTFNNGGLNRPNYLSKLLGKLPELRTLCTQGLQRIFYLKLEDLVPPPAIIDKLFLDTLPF
Bile acid receptor (Homo sapiens), sequence (Q96RI1 whole entry, looked up, the tested form may be a part): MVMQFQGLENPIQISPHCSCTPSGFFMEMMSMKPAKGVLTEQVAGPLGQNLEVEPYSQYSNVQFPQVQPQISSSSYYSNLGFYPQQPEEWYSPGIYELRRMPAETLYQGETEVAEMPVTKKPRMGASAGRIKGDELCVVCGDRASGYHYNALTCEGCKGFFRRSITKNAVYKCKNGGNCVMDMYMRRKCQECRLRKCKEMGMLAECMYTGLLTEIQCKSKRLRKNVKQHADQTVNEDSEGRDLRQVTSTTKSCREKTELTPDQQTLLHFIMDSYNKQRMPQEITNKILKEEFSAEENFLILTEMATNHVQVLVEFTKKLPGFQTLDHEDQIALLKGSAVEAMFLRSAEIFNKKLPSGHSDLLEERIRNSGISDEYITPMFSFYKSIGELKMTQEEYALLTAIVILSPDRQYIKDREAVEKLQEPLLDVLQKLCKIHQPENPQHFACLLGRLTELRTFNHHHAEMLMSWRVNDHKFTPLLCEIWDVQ
Hepatocyte nuclear factor 4-alpha (Homo sapiens), sequence (P41235 whole entry, looked up, the tested form may be a part): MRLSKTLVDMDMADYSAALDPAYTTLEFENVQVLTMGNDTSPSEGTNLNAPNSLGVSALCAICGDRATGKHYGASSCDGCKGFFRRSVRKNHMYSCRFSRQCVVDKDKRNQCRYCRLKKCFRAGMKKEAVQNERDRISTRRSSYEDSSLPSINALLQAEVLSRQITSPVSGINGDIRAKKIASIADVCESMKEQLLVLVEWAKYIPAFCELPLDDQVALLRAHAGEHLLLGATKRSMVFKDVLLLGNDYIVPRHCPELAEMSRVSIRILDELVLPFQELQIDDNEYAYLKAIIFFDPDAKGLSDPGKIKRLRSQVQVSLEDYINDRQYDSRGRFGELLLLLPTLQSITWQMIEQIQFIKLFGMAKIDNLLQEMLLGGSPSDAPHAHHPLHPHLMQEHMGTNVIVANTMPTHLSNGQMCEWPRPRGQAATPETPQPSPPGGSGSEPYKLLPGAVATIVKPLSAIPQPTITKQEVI
Cellular tumor antigen p53 (Homo sapiens), sequence (P04637 whole entry, looked up): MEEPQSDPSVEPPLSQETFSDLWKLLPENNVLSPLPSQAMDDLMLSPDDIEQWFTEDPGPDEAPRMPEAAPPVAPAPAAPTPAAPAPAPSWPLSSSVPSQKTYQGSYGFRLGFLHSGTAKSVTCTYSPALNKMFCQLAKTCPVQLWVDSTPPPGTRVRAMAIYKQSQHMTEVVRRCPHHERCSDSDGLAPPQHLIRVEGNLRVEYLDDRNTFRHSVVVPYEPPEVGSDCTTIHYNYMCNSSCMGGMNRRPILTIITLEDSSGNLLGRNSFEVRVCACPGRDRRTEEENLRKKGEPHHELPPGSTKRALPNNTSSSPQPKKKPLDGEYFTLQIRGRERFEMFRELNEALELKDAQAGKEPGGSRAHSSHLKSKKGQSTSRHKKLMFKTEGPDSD
Oxysterols receptor LXR-beta (Homo sapiens), sequence (P55055 whole entry, looked up, the tested form may be a part): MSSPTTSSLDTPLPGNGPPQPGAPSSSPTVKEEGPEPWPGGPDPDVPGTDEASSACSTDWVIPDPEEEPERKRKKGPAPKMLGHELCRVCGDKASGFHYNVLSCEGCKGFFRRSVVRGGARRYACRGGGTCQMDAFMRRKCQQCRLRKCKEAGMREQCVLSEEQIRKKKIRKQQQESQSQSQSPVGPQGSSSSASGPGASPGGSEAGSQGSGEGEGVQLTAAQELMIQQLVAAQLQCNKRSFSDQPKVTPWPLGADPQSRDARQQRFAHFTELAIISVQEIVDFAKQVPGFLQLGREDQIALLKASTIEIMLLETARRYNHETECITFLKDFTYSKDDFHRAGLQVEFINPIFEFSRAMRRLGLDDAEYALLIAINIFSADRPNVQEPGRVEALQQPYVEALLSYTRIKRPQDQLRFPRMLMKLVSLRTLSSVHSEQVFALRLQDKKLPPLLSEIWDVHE
Myc proto-oncogene protein (Homo sapiens), sequence (P01106 whole entry, looked up): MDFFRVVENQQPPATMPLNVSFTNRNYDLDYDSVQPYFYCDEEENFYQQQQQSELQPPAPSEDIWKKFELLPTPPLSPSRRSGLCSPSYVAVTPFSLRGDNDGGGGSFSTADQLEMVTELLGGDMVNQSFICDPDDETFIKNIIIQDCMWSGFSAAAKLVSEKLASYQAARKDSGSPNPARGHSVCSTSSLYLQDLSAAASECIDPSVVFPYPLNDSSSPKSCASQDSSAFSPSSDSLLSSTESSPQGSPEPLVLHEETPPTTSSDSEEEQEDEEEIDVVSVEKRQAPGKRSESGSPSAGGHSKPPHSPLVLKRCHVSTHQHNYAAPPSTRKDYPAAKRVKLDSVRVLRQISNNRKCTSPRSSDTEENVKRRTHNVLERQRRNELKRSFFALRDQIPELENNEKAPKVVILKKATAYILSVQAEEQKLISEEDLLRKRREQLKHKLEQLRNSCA

O=C1OC2(c3ccc(O)cc3Oc3cc(O)ccc32)c2ccccc21
inactive: [1] | [2] | [3] | [4] | [5] | [6] | [7] | [8] | [9] | [10] | [11] | [12] | [13]

CCCC[N+](C)(CCCC)CCCC
inactive: [1] | [3] | [14] | [15] | [6] | [7] | [8] | [9] | [10] | [11]

O=C1OCc2ccccc21
inactive: [1] | [2] | [4] | [15] | [6] | [7] | [8] | [9] | [16] | [10] | [11] | [17]

CC1=CC(O)CC(C)(C)C1 (configuration not stated)
inactive: [1] | [3] | [14] | [15] | [6] | [7] | [8] | [9] | [16] | [10] | [11] | [17]

NS(=O)(=O)c1cc(C(=O)O)c(NCc2ccco2)cc1Cl
inactive: [18] | [5] | [15] | [6] | [9] | [11]

CCO[Si](CCC#N)(OCC)OCC
inactive: [1] | [2] | [3] | [14] | [4] | [5] | [15] | [19] | [6] | [7] | [8] | [9] | [16] | [10]

CN(C)CCC=C1c2ccccc2CCc2ccccc21
active: [16] 13.4 µM | [10] 33.4 µM | [11] 24.6 µM | [17] 23.1 µM
inactive: [1] | [2] | [3] | [15] | [6] | [7] | [8] | [9]

CC(C)C(=O)OCC=Cc1ccccc1
active: [10] 59.3 µM
inactive: [1] | [2] | [4] | [15] | [19] | [6] | [7] | [8] | [9] | [16] | [17]

CC1=CC(C)C(C=O)C(C)C1 (configuration not stated) (tested in a mixture with another compound)
inactive: [1] | [2] | [3] | [14] | [5] | [15] | [19] | [6] | [7] | [8] | [9] | [16] | [10] | [11] | [12] | [13]

C=CC(C)(CCC=C(C)C)OC(=O)CC (configuration not stated)
active: [10] 68.1 µM
inactive: [1] | [2] | [3] | [14] | [4] | [15] | [19] | [6] | [7] | [8] | [9] | [11]

C=C(C)C(=O)OCCOCCOC(=O)C(=C)C
inactive: [18] | [5] | [15] | [6] | [7] | [8] | [9] | [16] | [10] | [11]

CC1COC(=O)O1 (configuration not stated)
inactive: [1] | [14] | [15] | [6] | [8] | [9] | [10] | [11] | [17]

CCCCCCCCOC(=O)c1ccc(O)cc1
inactive: [1] | [3] | [4] | [5] | [15] | [19] | [6] | [7] | [8] | [9] | [16] | [10] | [11]

S=c1[nH][nH]c(=S)s1
inactive: [1] | [3] | [19] | [6] | [7] | [8] | [9] | [16] | [10] | [11]

[Cu+]
active: [10] 2.29 µM
inactive: [1] | [14] | [4] | [15] | [19] | [6] | [8] | [9] | [11]

c1ccc(OCCOc2ccccc2)cc1
inactive: [1] | [3] | [4] | [5] | [15] | [6] | [7] | [8] | [9] | [16] | [10] | [11] | [17] | [13]
active: [12] 1.24 µM and 1.4 µM

O=C(C=Cc1ccccc1)OCCCc1ccccc1
inactive: [1] | [14] | [4] | [15] | [19] | [6] | [7] | [8] | [9] | [16] | [11]
active: [10] 58 µM

CC(=O)CCC(=O)O
inactive: [1] | [3] | [15] | [6] | [7] | [8] | [9] | [10] | [11]

COc1ccc(OC)cc1
inactive: [1] | [3] | [4] | [5] | [6] | [7] | [8] | [9] | [16] | [10] | [11] | [17]

CCCOC(=O)CC
inactive: [1] | [14] | [4] | [5] | [15] | [19] | [6] | [8] | [9] | [10] | [11]

CCCCCCC(C)O (configuration not stated)
inactive: [1] | [14] | [4] | [5] | [15] | [6] | [8] | [9] | [10] | [11] | [17]

From PubChem BioAssay (EPA / NIEHS)
